In PubChem BioAssay (NCI):
Compounds without any hit were thinned out: in the full panel of roughly 79,000, 15% have a hit. Active and inactive are the calls of the source. No stated cut-off is given here; in the data, active means growth inhibition above about 70%; inactive means the rest.

Columns and labels:
[1] = NCI Yeast Anticancer Drug Screen. Data for the wt1 strain (AID 149);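 further: 0% = growth of vehicle-treated wt1 cultures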; conditions: S. cerevisiae wt1 strain (SPY 50644) growth inhibition, stronger effect = higher value
Summary of the method: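 Yeast wt1 strain exposed to compounds; growth inhibition measured relative to vehicle-treated controls.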

[2] = NCI Yeast Anticancer Drug Screen. Data for the rad50EPP+ strain (AID 151);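 further: 0% = growth of vehicle-treated control cultures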; conditions: S. cerevisiae rad50 mutant strain, stronger effect = higher value
Summary of the method: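 rad50EPP+ yeast treated with test compounds. Readout: growth vs vehicle control.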

[3] = NCI Yeast Anticancer Drug Screen. Data for the rad50 strain (AID 155);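 further: 0% = growth of vehicle-only cultures of the same strain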; conditions: S. cerevisiae rad50 strain growth inhibition, stronger effect = higher value
Summary of the method: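 Yeast carrying a defined DNA repair defect were exposed to test compounds, and growth was compared with vehicle-treated controls to give percent inhibition.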

[4] = NCI Yeast Anticancer Drug Screen. Data for the mec2-1 strain (AID 157); conditions: S. cerevisiae mec2-1 strain, stronger effect = higher value
Summary of the method: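 Growth inhibition is read against vehicle-treated controls after compound exposure of the mec2-1 yeast strain, which is defective in DNA damage repair or cell cycle control.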

[5] = NCI Yeast Anticancer Drug Screen. Data for the rad14 strain (AID 159);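 further: 0% = growth of vehicle-treated control cultures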; conditions: S. cerevisiae rad14 strain growth inhibition, stronger effect = higher value
Summary of the method: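 Yeast cells carrying a defined DNA-repair defect were exposed to compounds, and growth inhibition was calculated relative to vehicle-treated control cultures.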

[6] = NCI Yeast Anticancer Drug Screen. Data for the sgs1 mgt1 strain (AID 161);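 further: 0% = growth of cultures given vehicle only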; conditions: S. cerevisiae sgs1 mgt1 strain, stronger effect = higher value
Summary of the method: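 Compounds are added to genetically altered yeast, and growth is compared with cultures given vehicle alone to give percent inhibition.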

[7] = NCI Yeast Anticancer Drug Screen. Data for the CLN2oe strain (AID 163);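 further: 0% = growth of vehicle-only control cultures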; conditions: S. cerevisiae CLN2oe strain, stronger effect = higher value
Summary of the method: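 Compound-treated yeast; growth vs vehicle ctrl = % inhibition. Genetically altered strain (cell-cycle control).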

[8] = NCI Yeast Anticancer Drug Screen. Data for the cln2 rad14 strain (AID 165);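 further: 0% = growth equal to vehicle treated cultures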; conditions: S. cerevisiae cln2 rad14 strain, stronger effect = higher value
Summary of the method: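 Growth inhibition, relative to vehicle-treated controls, is the read-out. The test organism is a yeast strain with defined genetic alterations, cln2 rad14.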

[9] = NCI Yeast Anticancer Drug Screen. Data for the bub3 strain (AID 167); conditions: S. cerevisiae bub3 mutant strain, stronger effect = higher value
Summary of the method: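 Compounds were applied to a genetically altered yeast strain carrying a cell-cycle control defect. Growth inhibition was scored against vehicle-treated controls.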

[10] = NCI Yeast Anticancer Drug Screen. Data for the wt2 strain (AID 169);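 further: 0% = growth of vehicle-treated yeast cultures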; conditions: S. cerevisiae wt2 strain growth inhibition, stronger effect = higher value
Summary of the method: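 Compound exposure of yeast; growth compared with vehicle controls; inhibition reported.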

[11] = NCI Yeast Anticancer Drug Screen. Data for the mlh1 strain (AID 171);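 further: 0% = growth of vehicle-treated control cultures of the same strain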; conditions: S. cerevisiae mlh1 strain growth inhibition, stronger effect = higher value
Summary of the method: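 Compounds are applied to a genetically altered yeast strain, and its growth is compared with that of vehicle-treated cultures to give percent inhibition.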

[12] = NCI Yeast Anticancer Drug Screen. Data for the sgs1 strain (AID 173);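 further: 0% = growth of vehicle-only control cultures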; conditions: S. cerevisiae sgs1 mutant, stronger effect = higher value
Summary of the method: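 Compounds applied to genetically altered yeast; growth compared with vehicle-treated cultures to give % inhibition.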

[13] = NCI Yeast Anticancer Drug Screen. Data for the mlh1 rad18 strain (AID 175); conditions: S. cerevisiae mlh1 rad18 strain growth inhibition, stronger effect = higher value
Summary of the method: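 Cells of a genetically altered yeast strain, deficient in DNA damage repair, were treated with compound. Their growth was then compared with that of vehicle-treated cultures to give inhibition.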

[14] = NCI Yeast Anticancer Drug Screen. Data for the rad18 strain (AID 177); conditions: S. cerevisiae rad18 mutant growth inhibition, stronger effect = higher value
Summary of the method: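 Compounds are applied to a repair-deficient yeast strain, and growth is compared with that of vehicle-treated cultures to give percent inhibition.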

[15] = NCI Yeast Anticancer Drug Screen. Data for the mgt1 strain (AID 153); conditions: S. cerevisiae mgt1 mutant growth inhibition, stronger effect = higher value
Summary of the method: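 Growth inhibition relative to vehicle controls was scored for the mgt1 yeast strain after compound exposure.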

[16] = at 5.0 µM (retest, dose inferred, filed as 0.5)
[17] = at 50.0 µM (retest, dose inferred, filed as 5.0)

Measured: growth inhibition

O=C1OC(c2ccc(Cl)cc2)Sc2ccccc21 (stereo not given)
inactive: [1]; at 1.2 µM 1% | [1]; at 3.7 µM 6% | [1]; at 11.0 µM 17% | [2]; at 1.2 µM 11% | [2]; at 3.7 µM 28% | [2]; at 11.0 µM 45% | [2]; at 33.0 µM 61% | [2]; at 100.0 µM 58% | [3]; at 1.2 µM 7% | [3]; at 3.7 µM 13% | [3]; [16] 5% | [3]; at 11.0 µM 62% | [4]; at 1.2 µM 9% | [4]; at 3.7 µM 17% | [4]; [16] -7% | [4]; at 11.0 µM 33% | [4]; [17] 35% | [5]; at 1.2 µM 7% | [5]; at 3.7 µM 11% | [5]; at 11.0 µM 25% | [6]; [16] 4% | [6]; [17] 52% | [7]; at 1.2 µM 9% | [7]; at 3.7 µM 13% | [7]; at 11.0 µM 27% | [8]; [16] -61% | [8]; [17] -14% | [8]; at 50.0 µM -26.9% | [9]; at 1.2 µM 11% | [9]; at 3.7 µM 15% | [9]; [16] 7% | [9]; at 11.0 µM 29% | [9]; [17] 46% | [10]; at 1.2 µM 6% | [10]; at 3.7 µM 6% | [10]; at 11.0 µM 31% | [11]; at 1.2 µM 6% | [11]; at 3.7 µM 12% | [11]; at 11.0 µM 27% | [12]; at 1.2 µM 2% | [12]; at 3.7 µM 11% | [12]; at 11.0 µM 37% | [13]; [16] 16% | [14]; at 1.2 µM 6% | [14]; at 3.7 µM 15% | [14]; at 11.0 µM 68%
active: [1]; at 33.0 µM 88% | [1]; at 100.0 µM 98% | [3]; at 33.0 µM 95% | [3]; [17] 88% | [3]; at 50.0 µM 83.8% | [3]; at 100.0 µM 92% | [4]; at 33.0 µM 96% | [4]; at 50.0 µM 86.5% | [4]; at 100.0 µM 98% | [5]; at 33.0 µM 98% | [5]; at 100.0 µM 98% | [6]; at 50.0 µM 85% | [7]; at 33.0 µM 97% | [7]; at 100.0 µM 97% | [9]; at 33.0 µM 96% | [9]; at 50.0 µM 93.9% | [9]; at 100.0 µM 97% | [10]; at 33.0 µM 84% | [10]; at 100.0 µM 98% | [11]; at 33.0 µM 97% | [11]; at 100.0 µM 98% | [12]; at 33.0 µM 96% | [12]; at 100.0 µM 97% | [13]; [17] 86% | [13]; at 50.0 µM 95% | [14]; at 33.0 µM 96% | [14]; at 100.0 µM 94%

NNc1nnc(-c2ccccc2)nc1Cc1ccccc1
inactive: [1]; at 1.2 µM -25% | [1]; at 3.7 µM -15% | [1]; at 11.0 µM -7% | [2]; at 1.2 µM -12% | [2]; at 3.7 µM -3% | [2]; at 11.0 µM 12% | [2]; at 33.0 µM 48% | [15]; at 1.2 µM 16% | [15]; at 3.7 µM 21% | [15]; at 11.0 µM 21% | [3]; at 1.2 µM 4% | [3]; at 3.7 µM -1% | [3]; [16] -35% | [3]; at 11.0 µM 10% | [3]; [17] -4% | [3]; at 50.0 µM 67.1% | [7]; at 1.2 µM 25% | [7]; at 3.7 µM 18% | [7]; at 11.0 µM 11% | [8]; [16] 12% | [9]; at 1.2 µM 16% | [9]; at 3.7 µM 5% | [9]; [16] -9% | [9]; at 11.0 µM -17% | [10]; at 1.2 µM -34% | [10]; at 3.7 µM -30% | [10]; at 11.0 µM -11% | [11]; at 1.2 µM 6% | [11]; at 3.7 µM 4% | [11]; at 11.0 µM 27% | [12]; at 1.2 µM -15% | [12]; at 3.7 µM -15% | [12]; at 11.0 µM -6% | [13]; [16] -30% | [14]; at 1.2 µM -17% | [14]; at 3.7 µM -30% | [14]; at 11.0 µM -5%
active: [1]; at 33.0 µM 96% | [1]; at 100.0 µM 88% | [2]; at 100.0 µM 90% | [15]; at 33.0 µM 97% | [15]; at 100.0 µM 88% | [3]; at 33.0 µM 96% | [3]; at 100.0 µM 93% | [7]; at 33.0 µM 97% | [7]; at 100.0 µM 93% | [8]; [17] 80% | [8]; at 50.0 µM 86% | [9]; at 33.0 µM 97% | [9]; [17] 96% | [9]; at 50.0 µM 89% | [9]; at 100.0 µM 90% | [10]; at 33.0 µM 95% | [10]; at 100.0 µM 91% | [11]; at 33.0 µM 97% | [11]; at 100.0 µM 83% | [12]; at 33.0 µM 91% | [12]; at 100.0 µM 94% | [13]; [17] 97% | [13]; at 50.0 µM 83.6% | [14]; at 33.0 µM 96% | [14]; at 100.0 µM 91%

CCCCCCCCCC/C=C\CC(=O)O
active: [1]; at 100.0 µM 97% | [15]; at 100.0 µM 99% | [4]; [17] 74% | [4]; at 100.0 µM 99% | [5]; at 100.0 µM 99% | [6]; [17] 89% | [7]; at 100.0 µM 73% | [9]; at 100.0 µM 98% | [10]; at 100.0 µM 98% | [11]; at 100.0 µM 99% | [12]; at 100.0 µM 99% | [13]; [17] 87% | [14]; at 100.0 µM 99%
inactive: [1]; at 1.2 µM -1% | [1]; at 3.7 µM -2% | [1]; at 11.0 µM -3% | [1]; at 33.0 µM 2% | [2]; at 1.2 µM -4% | [2]; at 3.7 µM 3% | [2]; at 11.0 µM 11% | [2]; at 33.0 µM 22% | [2]; at 100.0 µM 47% | [15]; at 1.2 µM -3% | [15]; at 3.7 µM -2% | [15]; at 11.0 µM -2% | [15]; at 33.0 µM 28% | [4]; at 1.2 µM -3% | [4]; at 3.7 µM 0% | [4]; [16] 5% | [4]; at 11.0 µM 1% | [4]; at 33.0 µM 8% | [4]; at 50.0 µM -0.8% | [5]; at 1.2 µM 0% | [5]; at 3.7 µM 1% | [5]; at 11.0 µM 9% | [5]; at 33.0 µM 33% | [6]; [16] -1% | [6]; at 50.0 µM 6.35% | [7]; at 1.2 µM -3% | [7]; at 3.7 µM -1% | [7]; at 11.0 µM -1% | [7]; at 33.0 µM -5% | [8]; [16] 7% | [8]; [17] 14% | [8]; at 50.0 µM 9.65% | [9]; at 1.2 µM -2% | [9]; at 3.7 µM -4% | [9]; [16] 1% | [9]; at 11.0 µM -8% | [9]; at 33.0 µM -3% | [9]; [17] 1% | [9]; at 50.0 µM 36.1% | [10]; at 1.2 µM -2% | [10]; at 3.7 µM 6% | [10]; at 11.0 µM -3% | [10]; at 33.0 µM 3% | [11]; at 1.2 µM 0% | [11]; at 3.7 µM -4% | [11]; at 11.0 µM -3% | [11]; at 33.0 µM 11% | [12]; at 1.2 µM -3% | [12]; at 3.7 µM -2% | [12]; at 11.0 µM 2% | [12]; at 33.0 µM 31% | [13]; [16] 4% | [13]; at 50.0 µM -21.2% | [14]; at 1.2 µM -3% | [14]; at 3.7 µM 2% | [14]; at 11.0 µM -1% | [14]; at 33.0 µM 48%
